# This is a sample that favours compounds with a hit; in the whole collection about 7.3% have one here.
# SMN2 splice up = SMN2 splice variant enhancement | HEK293 SMN2-luciferase splicing reporter, luminescence, 30-36 h | Potency, µM (series often up to 46.1 µM), without a hit: top-dose activity change, positive = activation, hits mostly activators | actives 2.8% (n = 210,000); further: % of control where 0% means no effect; nearly all actives have a fitted effect of over 55% in size
#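 HEK293 cells carry an SMN2 minigene-luciferase reporter in which exon 7 inclusion puts luciferase in frame. Cells were seeded at 2000 cells/well, attached for 10-12 hours, then exposed to compounds for 30-36 hours at 37C before ONE-Glo luminescence.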
# KinaseGlo FLuc = counter-screen: inhibitors of Kinase-Glo firefly luciferase | Potency, µM (titrated, usually from 38.3 µM), for the others: at the top dose activity change, negative = inhibition, hits mostly inhibitors | Kinase-Glo luciferase, ATP luminescence, 8 min | AID 1379 | actives 0.28% (n = 200,000) | Q27757; further: on the % scale 0 is the no-effect control and ±100 the full control effect; nearly all actives have a fitted effect of over 60% in size
#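 Light output from Kinase-Glo luciferase with luciferin and 10 uM ATP in 50 mM imidazole pH 7.2, KCl, MgCl2, Tween 20, BSA; compound pin-delivered, 8-min ambient incubation, then luminescence read.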
# NPC1 promoter act = NPC1 promoter activation; actives 2.4% (n = 320,000); Huh7 NPC1 promoter luciferase reporter, 24 h; Potency, µM (top dose mostly 9.22 µM), for inactives: at the highest dose activation, usual class: activators; further: % of control where 0% means no effect; nearly all actives have a fitted effect of over 60% in size
#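 Quantitative HTS used a cell-based reporter: Huh7 cells stably bearing the NPC1 promoter upstream of luciferase were treated with compounds for 24 h, and promoter activation was read as luminescence.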
# Rab9 prom act = Rab9 promoter activation; Huh7 Rab9 promoter-luciferase reporter, luminescence, 24 h; Potency, µM (titrated, usually from 9.22 µM), for the others: at the highest dose activation, negative = inhibition, actives largely listed as activators; actives 2.8% (n = 320,000); AID 485297; further: % of control where 0% means no effect; nearly all actives have a fitted effect of over 60% in size
#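 Stable Rab9-luc Huh7, 1500 cells/well, 2 h settle; cmpd in DMSO, 24 h, 37 °C/5% CO2; luciferase reagent 10 min RT; luminescence.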
# FLuc counter = inhibits or activates purified firefly luciferase, miR-21 counter-screen | P08659 | purified FLuc, Km substrates, luminescence inhibition | Potency, µM (top dose mostly 57.5 µM), for inactives: top-dose activity change, negative = inhibition, usual class: inhibitors | actives 6.9% (n = 360,000) | AID 588342;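 further: plate controls were vehicle for no effect and reference inhibitor for full effect; nearly all actives have a fitted effect of over 55% in size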
# Target sequence (P08659 whole entry, looked up): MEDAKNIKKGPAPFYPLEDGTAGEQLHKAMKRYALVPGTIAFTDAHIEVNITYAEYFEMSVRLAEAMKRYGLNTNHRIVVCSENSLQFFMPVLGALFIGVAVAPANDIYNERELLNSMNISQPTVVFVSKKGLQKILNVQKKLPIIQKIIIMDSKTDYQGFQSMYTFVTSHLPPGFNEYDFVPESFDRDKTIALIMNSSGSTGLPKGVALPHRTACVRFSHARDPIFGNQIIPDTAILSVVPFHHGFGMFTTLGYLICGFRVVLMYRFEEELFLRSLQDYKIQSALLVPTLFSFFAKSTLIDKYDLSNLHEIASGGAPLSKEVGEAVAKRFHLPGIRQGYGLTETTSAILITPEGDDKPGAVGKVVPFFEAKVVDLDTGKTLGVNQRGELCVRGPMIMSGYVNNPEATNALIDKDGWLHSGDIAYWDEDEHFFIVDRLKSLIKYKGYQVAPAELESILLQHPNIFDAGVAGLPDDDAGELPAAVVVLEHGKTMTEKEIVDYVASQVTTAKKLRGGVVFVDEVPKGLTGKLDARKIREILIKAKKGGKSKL
#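 Biochemical qHTS of compounds, final roughly 60 µM downward over six points, against 10 nM purified firefly luciferase using Km concentrations of substrates (10 uM D-luciferin, 10 uM ATP) in Tris acetate pH 7.5 buffer; luminescence output.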
# An asterisk follows results filed as active; ? = inconclusive; / = no result given; [ ] = another dose, or the depositor's remark. The call rests on the fitted dose curve; in most records, active means well fitted curve in the direction sought with a large enough effect; inconclusive means small, poorly fitted or top-dose-only effect, or another doubt; inactive means no such curve, though single readings can be large; an effect the other way counts as inactive or inconclusive. Potency means the concentration at half of the fitted maximal effect.
SMILES,SMN2 splice up,KinaseGlo FLuc,NPC1 promoter act,Rab9 prom act,FLuc counter
Cc1csc2nc(COc3ccc(NC(=O)COc4ccccc4F)cc3)cc(=O)n12,7%,/,/,/,-3%
O=C(Nc1nnc(-c2ccc(F)cc2)o1)c1ccco1,/,/,9%,0%,17µM*
Cc1csc(NC(=O)c2cc3ccccc3o2)n1,/,/,?,1.4µM*,0.95µM*
CCCCS(=O)(=O)N1CCc2nc(COc3ccccc3)c3c(c2C1)CO[C@@H](C)C3,7%[9.22 µM],0%[7.66 µM],/,/,/
CCCS(=O)(=O)c1cnc(C2COc3ccccc3O2)nc1N (configuration not stated),/,/,-23%,-32%,0.12µM*
CC1CCN(C(=O)c2cc(-c3ccc(Br)cc3)on2)CC1,-1%,/,/,/,4.8µM*
S=c1nc(-c2ccccc2)oc2c1CCCC2,24%,1%,?,?,13µM*
COc1ccc2oc(=O)c(-c3nnc(N)s3)cc2c1,?,-3%,29%,?,-17%
COc1ccccc1C(=O)N=c1sc2c(C)ccc(OC)c2n1C,/,/,?,26%,15µM*
COc1ccccc1C(=O)COC(=O)c1ccc(-n2cnnn2)cc1,/,/,-3%,1%,0%
CCSc1cc(N2CCCC2)nc(-c2ccc(Cl)cc2)n1,/,/,-4%,-5%,9%
COc1ccc(-c2cc(C(F)(F)F)nc(SCC(=O)NCc3ccc(Cl)cc3)n2)cc1,-6%,/,/,/,-4%
CN=c1scc(C)n1/N=C/c1ccc(O)c(O)c1O,-1%,?,2%,17%,1.5µM*
O=c1cc(-c2ccccc2)nc2c(-c3ccccc3)c(C(F)(F)F)[nH]n12,/,/,-1%,-8%,?
Cc1nn(CC(C)C)c(=S)[nH]c1=O,5.6µM*,0%,-4%,-9%,0%
O=C(CSc1cccs1)Nc1cccc2ccccc12,13µM*,0%,?,?,13µM*
COc1ccc(Nc2cc(C(=O)NCc3ccccc3OC)c3ccccc3n2)cc1,/,/,/,/,11µM*
O=C(N/N=C/c1ccncc1)c1cc2ccccc2o1,14%,1%,-3%,-2%,21µM*
c1ccc(-c2onc(-c3ccco3)c2-c2ccc3[nH]ccc3c2)cc1,/,/,-1%,4%,19µM*
O=C(/C=C/c1ccc(O)cc1)c1cccs1,/,5.6µM*,/,/,/
N/C(=N\OC(=O)c1cc(-c2ccccc2)nc2ccccc12)c1ccccn1,/,-4%,10%,14%,9.5µM*
COc1ccc(CCNC(=O)NCc2noc3ccc(C)cc23)c(OC)c1,/,/,/,/,-10%
COc1c(C)cc(S(=O)(=O)Nc2cccc(-c3ccc(N4CCOCC4)nn3)c2)c(C)c1C,/,/,/,/,15µM*
CCC(CC)c1nnc(NC(=O)c2ccco2)s1,/,-2%,-4%,3%,-27%
Cc1oc(-c2ccccc2F)nc1CS(=O)CC(=O)NC(C)C (configuration not stated),5%,/,/,/,-15%
SMILES,SMN2 splice up,KinaseGlo FLuc,NPC1 promoter act,Rab9 prom act,FLuc counter
O=C(N/N=C\c1ccc(Cl)s1)c1cccs1,2%,14%,25%,?,17µM*
O=C(NCc1ccc(Cl)cc1)C1CCN(S(=O)(=O)Cc2ccccc2)CC1,/,/,/,/,-1%
COc1ccc(C(=O)NCC2OCCc3ccccc32)cc1 (configuration not stated),-18%,-6%,29%,17%,15µM*
COC(=O)c1c(-c2ccc(Cl)cc2)noc1N1CCN(c2cccc(C(F)(F)F)c2)CC1,/,/,/,/,-3%
CCOc1cc(-c2ccc(OC(=O)c3ccc(C)cc3)c(OC)c2)cc(=O)c2c(C)oc(C)c12,/,/,/,/,-10%
Cc1csc(NC(=O)c2ccc[nH]c2=O)n1,/,/,4µM*,3.5µM*,17µM*
CC(=O)c1cc2c(=O)c3cc(C)ccc3oc2nc1C,13µM*,?,?,3.5µM*,8.5µM*
O=S(=O)(CCSc1ccccn1)c1nc2ccccc2s1,11µM*,2%,-1%,-4%,3%
Cn1c(Nc2ccccc2)nc2ccccc21,/,/,15%,21%,?
Cc1ccccc1NC(=O)c1cccc(S(=O)(=O)N2CCCCC2)c1,/,/,0%,12%,0%
Cc1c(C(=O)OC(C)C)sc(N)c1C(=O)OC(C)C,24%,-1%,20%,27%,21µM*
O=C(CNC(=O)c1cccc(Br)c1)N/N=C/c1ccc2c(c1)OCO2,/,/,0%,2%,17µM*
O=C(Nc1ccc(OC(F)F)c(Cl)c1)c1ccccn1,11µM*,-14%,1µM*,0.63µM*,3.4µM*
Cc1ccc(C(=O)Oc2oc(-c3ccco3)nc2C=Nc2ccccc2)cc1,23%,-20%,29%,?,15µM*
COc1cc(/C=C2\SC(N)=NC2=O)cc(Cl)c1O,/,/,-3%,3%,0%
COCCNc1oc(/C=C/c2ccc(F)cc2)nc1C#N,20%,/,/,/,?
Cc1cc(C(=O)N/N=C/c2cccc(OC(=O)c3ccco3)c2)n[nH]1,?,0%,2%,8%,17µM*
COc1cc(-c2nc(-c3cccc(C)c3)no2)cc(OC)c1OC,29%,0%,8%,5%,?
Cc1ccc(OCC(=O)N2CCCCC2)c(Br)c1,20µM*,2%,?,?,?
CCc1ccc(CNC(=O)C2CCCN(c3nnc(C)c4c(C)n(-c5ccc(OC)cc5)nc34)C2)cc1 (configuration not stated),/,/,/,/,-2%
CN(C(=O)c1ccncc1)c1nnc(-c2ccncc2)s1,19%,1%,2%,15%,-4%
O=S(=O)(O)c1cccc2c(N=Nc3ccc(O)c4ncccc34)cccc12,/,/,-2%,-2%,15µM*
CC(=O)Oc1ccc2nc(-c3cccs3)oc(=O)c2c1,-11%,1%,-2%,-3%,?
C/C(=N/NS(=O)(=O)c1ccc(Br)cc1)c1ccc(NC(=O)c2ccc(C)o2)cc1,14%,-2%,2%,7%,24µM*
CCCn1c(-c2cccs2)nc2nc3ccccc3nc21,2%,5%,4%,2%,?
SMILES,SMN2 splice up,KinaseGlo FLuc,NPC1 promoter act,Rab9 prom act,FLuc counter
Cc1ccc(C(=O)Nc2nc(=O)n(C(=O)c3ccccc3C)s2)cc1,20%,5%,15%,?,15µM*
CCOc1ccc(N(CC)S(=O)(=O)N2CCCC(C(=O)Nc3ccc(OC)c(OC)c3)C2)cc1 (configuration not stated),/,/,/,/,-13%
Cc1cc(Nc2cc(Cl)ccc2C)n2nc(Cc3ccccc3)nc2n1,10%,/,/,/,0%
Cc1ccc(OCC(=O)Nc2ccc(S(=O)(=O)Nc3cc(C)on3)cc2)c(Br)c1,-3%,/,/,/,21µM*
O=C1/C(=C\c2cccs2)Sc2ccc3ccccc3c21,15%[1.84 µM],-17%,-3%,20%,0.6µM*
COCCNC(=S)N/N=C(\C)c1ccc(O)cc1,14%,0%,-2%,0%,2%
O=C(CCC(=O)c1cccs1)Nc1ccc(N2CCCCC2)cc1,-6%,-2%,11%,11%,19µM*
CCc1c2c(nc3cccc(C(C)C)c13)-c1cccc(=O)n1C2,26%,-3%,/,/,/
